The panel holds about 83,000 compounds, 20% with a hit somewhere; the sample as a whole holds those more often.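 Method: cells in 96-well plates; compound added at one concentration; 48 h incubation; percent growth measured; values under 10 scored active.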 A number with no mark means an inactive call. Activity calls are given as the source filed them.

The subject of the experiment is MDA-MB-231 breast. The experiment in a line: NCI-60 one-dose screen, 48 h (100 = growth as untreated, 0 = no growth, -100 = all killed). The following applies: 10 µM unless noted.
As for `CCCSc1nc(Nc2ccc(S(N)(=O)=O)cc2)c(C#N)c(-c2ccc(Cl)cc2)n1`, the growth was -55.6% (active).

As for `CCCCSc1nc(Nc2ccc(S(N)(=O)=O)cc2)c(C#N)c(-c2ccc(Cl)cc2)n1`, the growth is -36.1% (active).

On to `Cn1cc(-c2cc3nc(-c4cn(C)c5ncccc45)cc(N)n3n2)c2ccccc21`, for which the growth is -19.9% (active).

For `Cc1ccc(C2=NN(c3nc(-c4cc5ccccc5oc4=O)cs3)C(c3ccc(C)cc3)C2)cc1` (centres undefined), the growth was 84.4%. As to `Cc1ccc2c(c1)nc(-c1ccccc1)n2CC(=O)N=Nc1c(O)[nH]c2ccc(Br)cc12`, the growth was -76.4% (active).

In the case of `O=C(Cn1nc(-c2ccccc2)ccc1=O)N/N=C/c1ccc(N2CCOCC2)cc1`, the growth is 104%. Consider `O=C(NN1C(=O)/C(=C/C=C/c2ccc([N+](=O)[O-])o2)SC1=S)c1ccc(Cl)cc1`, for which the growth was -97.5% (active). For `CCCCSc1nc(Nc2ccc(S(N)(=O)=O)cc2)c(C#N)c(-c2cc(OC)c(OC)c(OC)c2)n1`, the growth was 42.5%. As for `COc1cc2c3c(n(CCCN4CCC[C@@H]4CO)c(=O)c2cc1OC)-c1cc2c(cc1C3=O)OCO2`, the growth is -93.3% (active).

For `Cn1cc(-c2cc(N)n3nc(-c4cn(C)c5ncc(Br)cc45)cc3n2)c2cc(Br)cnc21`, the growth is 6.75% (active). On to `Cn1cc(-c2cc(N)n3nc(-c4c[nH]c5ccccc45)cc3n2)c2cccnc21`, for which the growth was -9.34% (active). Then `CN(C)c1nc(NCCNS(=O)(=O)c2ccc(C3=Nc4c(N)nc(N)nc4NC(c4ccccc4)C3)cc2)nc(Nc2ccc(F)cc2)n1` (centres undefined), with 20.7%. On to `COc1ccc(-c2ccc(SCC(=O)NCCc3ccc(S(N)(=O)=O)cc3)nn2)cc1`, for which the growth was 92.6%.

As for `O=C(CCN1C(=O)/C(=C/c2ccc(F)cc2)SC1=S)N1CCOCC1`, the growth is 60.9%. As for `Cc1cc2nc3c4ccccc4n(CC4=NCCN4)c3nc2cc1C`, the growth is -43.2% (active). Then `Cc1ccc(C(=O)NN2C(=O)/C(=C/C=C/c3ccc([N+](=O)[O-])o3)SC2=S)cc1`, with -96.4% (active); and `Cc1cc2nc3c([nH]c2cc1C)c1ccc(=O)cc1n3CCN(C)C`, with 38.7%; and `N/C(=N\c1nc2ccccc2s1)NC(=O)Nc1c(Cl)cccc1Cl`, with 28.9%. In the case of `Brc1ccc(-c2n(Cc3ccc4ccccc4c3)c(-c3ccccc3)c(-c3ccccc3)[n+]2Cc2ccc3ccccc3c2)cc1`, the growth was -89.5% (active). Regarding `C=C1CC[C@@H]2[C@]3(C)COC(c4cn[nH]c4-c4ccc(Br)cc4)O[C@@H]3CC[C@@]2(C)[C@@H]1C/C=C1/C(=O)OCC1O` (some centres undefined), the growth was -65.8% (active). As to `COc1ccc(-c2nc3cc(C)ccc3n2CC(=O)N=Nc2c(O)[nH]c3ccc(Br)cc23)cc1`, the growth was -28.1% (active). For the compound `CC12CC[C@@H]3[C@]4(C)COC(c5cn[nH]c5-c5cccc(Br)c5)O[C@@H]4CC[C@@]3(C)[C@@H]1CC(C1=CCOC1=O)O2` (some centres undefined), the growth is 35.1%. Regarding `COc1c(F)ccc(C(=O)Nc2ccc3nc(NC(=O)C4CCCN(S(=O)(=O)c5ccc(C#N)cc5)C4)sc3c2)c1F` (centres undefined), the growth was 99.1%. As for `COc1ccc2c(c1)c(-c1cc3nc(-c4cn(C)c5ncccc45)cc(N)n3n1)cn2C`, the figure is -82.8% (active); as for `CC(=O)c1cc(C(=O)c2ccccc2)n2c1ccc1ccccc12`, 78.4%; as for `COc1ccc2[nH]c(=O)c(CSc3nccc(-c4ccc(OC)c(OC)c4)n3)cc2c1`, 6.47% (active).

Turning to `COc1ccc(NC(=O)Cn2c3c(sc2=O)[C@H]2[C@@H](O)[C@@H](O)[C@H](O)[C@@H]2CS3)cc1`, the growth is 107%. As for `C=C1CCC2C3(C)COC(c4cccs4)OC3CCC2(C)C1CC(Sc1ccccc1)C1=CCOC1=O` (centres undefined), the growth is 89.3%. Take `CC1CN(c2oc(-c3ccc([N+](=O)[O-])cc3)nc2C#N)CC(C)O1` (centres undefined): the growth is 95.9%. Turning to `Cc1occc1C(=O)NN1C(=O)/C(=C/C=C/c2ccc([N+](=O)[O-])o2)SC1=S`, the growth was -89% (active). Turning to `N=C1N=C(SCc2nc3ccccc3[nH]2)NC(=O)/C1=C/c1ccc(Cl)cc1`, the growth was 92.8%. Turning to `O=C(NN1C(=O)/C(=C/C=C/c2ccc([N+](=O)[O-])o2)SC1=S)c1ccccc1O`, the growth is -93.1% (active). As for `COc1ccc(-c2nc3cc(C)ccc3n2CC(=O)N=Nc2c(O)[nH]c3ccc(Cl)cc23)cc1`, the figure is -43.8% (active); as for `COC1=C[C@]23CCC(=O)N2CCc2cc4c(cc2[C@@H]3[C@@H]1OC(=O)[C@H](C)O)OCO4`, 61.8%.
